Laboratory results from the supplement of paper PMC8387472.

Experiments:
Assay in all cases: fraction of 1-bp insertions among edited reads; higher = more 1-bp insertion outcomes
Settings in all cases: mESC; 2uM; 72 h treatment, harvest day 5
[1] = compound: O=C(c1cccc(Cl)c1F)N1CCN(Cc2cccc(Nc3nccs3)n2)CC1
Pemetrexed = compound: Nc1nc2[nH]cc(CCc3ccc(C(=O)N[C@@H](CCC(=O)O)C(=O)O)cc3)c2c(=O)[nH]1 [Pemetrexed]
[2] = compound: Nc1ncnc2c1c(-c1cnc3[nH]ccc3c1)nn2C1CCCC1
Kenpaullone = compound: O=C1Cc2c([nH]c3ccc(Br)cc23)-c2ccccc2N1 [Kenpaullone]
Genistein = compound: O=c1c(-c2ccc(O)cc2)coc2cc(O)cc(O)c12 [Genistein]
[3] = compound: O=c1cc(N2CCOCC2)oc2c(-c3ccc4c(c3)OCCO4)csc12
Mercaptopurine (6-MP) = compound: S=c1[nH]cnc2nc[nH]c12 [Mercaptopurine (6-MP)]
[4] = compound: S=c1nc[nH]c2nc[nH]c12 [6-Mercaptopurine (6-MP) Monohydrate]

Target | fraction of 1-bp insertions among edited reads [1] | fraction of 1-bp insertions among edited reads (Pemetrexed) | fraction of 1-bp insertions among edited reads [2] | fraction of 1-bp insertions among edited reads (Kenpaullone) | fraction of 1-bp insertions among edited reads (Genistein) | fraction of 1-bp insertions among edited reads [3] | fraction of 1-bp insertions among edited reads (Mercaptopurine (6-MP)) | fraction of 1-bp insertions among edited reads [4]
23.0 AGAACAAAGCGCTCATATAACGATATGGGGGGTTATGGGGGGTTGAATTGCTTCAGCACGA | 0.008 |  |  |  |  |  |  | 
42.0 (DMSO control at this site: 1-bp insertion 0.145, MH deletion 0.655, edited 0.132) GGGCTAAACCTATGAGCACAGTAGAACTAAGGGTGGGTGGTGTAGCTAAAGAACTTGACCA | 0.201 | 0.118 | 0.246 | 0.21 | 0.144 | 0.141 | 0.181 | 0.198
30.0 (DMSO control at this site: 1-bp insertion 0.074, MH deletion 0.67, edited 0.142) GAGCTGGCATGAGTATTTGTGCCACATGGCTCCCACATGGCTCCACATGCAAGTTTGAAAC | 0.0986 | 0.0714 | 0.113 | 0.0891 | 0.0719 | 0.0702 | 0.0954 | 0.0905
3.0 (DMSO control at this site: 1-bp insertion 0.109, MH deletion 0.149, edited 0.09) TGCTAGCGCCCCCACAAAGCGGACCAGCCAGCACTATAGGGAATAAGGCCAACTTGCACCC | 0.152 | 0.184 | 0.227 | 0.104 | 0.116 | 0.13 | 0.15 | 0.0992
0.0 (DMSO control at this site: 1-bp insertion 0.463, MH deletion 0.339, edited 0.14) AGGATTACCGAGACCTACGCGAACCGAAATCGCTGTCCGGTGCGCAAGCAGGGCTGGCGTC | 0.624 | 0.375 | 0.623 | 0.604 | 0.453 | 0.395 | 0.543 | 0.518
33.0 (DMSO control at this site: 1-bp insertion 0.008, MH deletion 0.771, edited 0.112) CATTAAGAGCAGCTGCCGGCCCCCAAGTGGACAGAGCTGGCCCTGCTGATTCAACAGTGCA | 0.0349 | 0.0161 | 0.0263 | 0.0243 | 0.0314 | 0.0159 | 0.0358 | 0.0255
44.0 (DMSO control at this site: 1-bp insertion 0.181, MH deletion 0.512, edited 0.123) ACACATACCTTCTTCGAGGCAGCCAGCATGATGAGACAGGTCTCCCACAAACACATCGTGT | 0.235 | 0.127 | 0.293 | 0.235 | 0.173 | 0.169 | 0.24 | 0.188
34.0 (DMSO control at this site: 1-bp insertion 0.184, MH deletion 0.385, edited 0.103) ATTATAGGACCCTGAGGGAGCAGAGATGTGGGAATGGGGGCCGAGCCAATTGTGATGTAAG | 0.211 | 0.121 | 0.233 | 0.154 | 0.11 | 0.176 | 0.213 | 0.2
18.0 (DMSO control at this site: 1-bp insertion 0.114, MH deletion 0.789, edited 0.094) GCGCAAGTGCATAAGTTTTTCTTAAGGCGTGCCTTTAAGGCGTGCCTTTGTCGGTCCTGGA | 0.114 | 0.0804 | 0.12 | 0.134 | 0.0973 | 0.0588 | 0.137 | 0.13
21.0 CGATTGAGAGTCAAACGGGCCAGAAAACTCCGGGAACGGGCCAGAAAACTCCGGGGCATGG |  | 0.0119 | 0.0122 | 0.0245 | 0.0192 | 0.0417 | 0.0152 | 0.0297
17.0 (DMSO control at this site: 1-bp insertion 0.112, MH deletion 0.348, edited 0.058) CCATAGCGCGATAAATATGACGGCTCATCCTGTATGACGGCTCATCCTGTATCAACTGTCC | 0.111 | 0.0727 | 0.193 | 0.166 | 0.119 | 0.172 | 0.17 | 0.144
45.0 (DMSO control at this site: 1-bp insertion 0.017, MH deletion 0.666, edited 0.101) TTACACAGCATGAACTGCTAGGTGATGATGTCAGATTCGGTTTTACTAACTTCTCCAAAAA | 0.0412 | 0.0325 | 0.0301 | 0.0351 | 0.0293 | 0.0264 | 0.0287 | 0.0267
16.0 (DMSO control at this site: 1-bp insertion 0.172, MH deletion 0.29, edited 0.05) CGGACTGCACACATGGGTAGGATCGTGCACGCGAGGTAGGATCGTGCACGCGAAGTTATTC | 0.178 | 0.149 | 0.218 | 0.198 | 0.144 | 0.19 | 0.165 | 0.166
35.0 (DMSO control at this site: 1-bp insertion 0.01, MH deletion 0.72, edited 0.098) CCACTTTTAGAGAGGGTGAAAATCATCAGTTATCATCAGGGCAACAAATTGCTTTCTCCTA | 0.0381 | 0.0156 | 0.0183 | 0.0204 | 0.00956 | 0.0278 | 0.0333 | 0.0402
47.0 (DMSO control at this site: 1-bp insertion 0.095, MH deletion 0.585, edited 0.118) GAGTGGTCCCGAGCCAGGAACTGTGTGTGTTGCAGGGGGGCAGTAACTCCCCAACTCCCTC | 0.144 | 0.0508 | 0.158 | 0.101 | 0.0861 | 0.108 | 0.101 | 0.142
1.0 (DMSO control at this site: 1-bp insertion 0.521, MH deletion 0.323, edited 0.141) GTGTCACAGTGCACGAGTGACGGGATAATGTGCTGACAGGTAATTGATAGGCTTCCAACTT | 0.653 | 0.486 | 0.73 | 0.673 | 0.54 | 0.552 | 0.591 | 0.6
32.0 (DMSO control at this site: 1-bp insertion 0.03, MH deletion 0.85, edited 0.898) AGAAGTCCAGGATCAGGGGGACTGGGGTCGGGAGGGTGGGGCAGGAAGGAAGCCAGAATCA | 0.0247 | 0.0205 | 0.0205 | 0.0214 | 0.0197 | 0.0144 | 0.0169 | 0.0198
40.0 (DMSO control at this site: 1-bp insertion 0.072, MH deletion 0.192, edited 0.189) GCGAATCAACTGTTCAACAACAGCAGCAGCCACCTGGAGGACTACAGTGGCCTGTCCGTGT | 0.0793 | 0.0582 | 0.107 | 0.0742 | 0.0673 | 0.0807 | 0.0821 | 0.084
